Data: PubChem BioAssay AID372 (MTDP, 2006)
Screen size: about 100,000 compounds; about 770 (0.77%) were called active. The full list was thinned out, with actives kept by preference. A number with no mark means an inactive call. Rule as the data show it: active = inhibition above about 50%; inactive = the rest.

Each compound was assayed against Gag-Pol polyprotein (Human immunodeficiency virus type 1 group M subtype B (isolate HXB2)) (UniProt P04585) (assay: RNase H inhibition, HIV 1 Gag Pol polyprotein, FRET biochemical assay, screening (AID 372)). Details: HIV-1 RT RNase H, FRET RNA/DNA substrate fluorescence; at 10 µM; hits give high values.

Structure (SMILES) | inhibition
O=[N+]([O-])c1ccc(N/N=C/c2ccc(O)c(Br)c2)cc1 | 50% (active)
CC(C)OC(=O)c1c(NC(=O)c2ccc([N+](=O)[O-])cc2Cl)sc2c1CCCCC2 | 31%
O=c1c(O)c(-c2ccc3c(c2)OCO3)oc2ccccc12 | 0%
Cc1ccc2nc(-c3ccc(NC(=O)Cc4ccccc4)cc3)sc2c1 | 52% (active)
O=C(N/N=C/c1ccc(F)cc1)c1ccc(Cl)c(Cl)c1 | 4%
CCCN1CCC(NCCc2ccc(F)cc2)CC1 | 1%
COc1ccc(C=Nc2ccc(C)c(F)c2)cc1OC | 6%
CC(C)(C)C1=CC(C(C)(C)C)=C([N+](=O)[O-])C(=O)C1=O | 6%
Cc1ccccc1-c1nc2cc(NC(=O)c3ccc(-c4ccccc4[N+](=O)[O-])o3)ccc2o1 | 37%
O=C(/C=C/c1ccco1)Nc1cccc(-c2nc3ccccc3o2)c1 | 10%
COc1ccccc1CC(=O)Nc1ccc(F)cc1F | 55% (active)
CC12C=CC(O1)C1C(=O)N(c3ccc([N+](=O)[O-])cc3)C(=O)C12 (centres undefined) | 11%
O=C(Nc1ncc(S(=O)(=O)c2ccc([N+](=O)[O-])cc2)s1)c1ccccc1Cl | 54% (active)
Cc1ccc(N2C(=O)C(=Cc3ccc(O)cc3)C(=O)N(c3ccc(C)cc3)C2=S)cc1 | 56% (active)
COc1ccc2oc(=O)c(-c3csc(Nc4ccc(C(C)=O)cc4)n3)cc2c1 | 1%
CCc1ccc(C2Nc3ccccc3NC3=C2C(=O)CC(c2ccc(OC)cc2)C3)s1 (centres undefined) | 7%
COc1cc(/C=C/c2nc3ccccc3c(=O)n2-c2ccccc2[N+](=O)[O-])ccc1O | 35%
Cc1ccc(N2NC(=O)/C(=C/c3ccc(O)c([N+](=O)[O-])c3)C2=O)cc1 | 8%
Fc1ccc(/C=N/c2ncn[nH]2)cc1 | 6%
Nc1ncc(Cc2ccc(F)cc2)s1 | 6%
O=C1c2ccccc2NC(c2ccccc2F)N1c1ccc(Cl)cc1 (centres undefined) | 5%
CC(CCC(=O)Nc1nc2ccccc2s1)CC(=O)Nc1nc2ccccc2s1 (centres undefined) | 15%
COc1ccc(-c2nnc(SCC(=O)c3cccc([N+](=O)[O-])c3)n2-c2ccc(C)cc2)cc1OC | 19%
CCOc1cc(C(=O)Nc2ccc(OC)c(Cl)c2)cc(OCC)c1OCC | 8%

Structure (SMILES) | inhibition
O=C(O)CC(C(=O)O)N1C(=O)/C(=C\C(Cl)=C/c2ccc([N+](=O)[O-])cc2)SC1=S (centres undefined) | 14%
C=CCOc1ccc(/C=C2\SC(N3CCN(c4ccccc4)CC3)=NC2=O)cc1 | 13%
N#CC1=C(N)OC2=C(C(=O)CC(c3ccccc3)C2)C1c1cccc(F)c1 (centres undefined) | 11%
Cc1ccc(S(=O)(=O)/N=C2\C=CC(=O)C(Br)=C2)cc1 | 20%
Cc1coc2cc3oc(=O)cc(C)c3cc12 | 7%
CCOC(=O)C1=C(C)NC2=C(C(=O)CC(c3ccc(OC)cc3)C2)C1c1ccc(OC)c(OC)c1 (centres undefined) | 11%
CC(=O)ON=C1CC(C)(C)NC(C)(C)C1 | 4%
CCSc1nnc(NC(=O)c2cnccn2)s1 | 57% (active)
CCc1c(C#N)c(N)nc(SCC(=O)c2ccc(Cl)c(Cl)c2)c1C#N | 14%
NC(N)=NS(=O)(=O)c1ccc(NC(=S)NC(=O)/C=C/c2ccc(Br)cc2)cc1 | 19%
Cc1ccc(S(=O)(=O)c2nc(Nc3ccccc3C)sc2Cl)cc1 | 59% (active)
CC(C)(C)c1cc(C(=O)N/N=C\c2ccncc2)n[nH]1 | 3%
Cc1ccc(C(=O)Nc2cc(Cl)ccc2C)c(Cl)c1 | 14%
CC(=O)/C(=C1\NC(C)(C)Cc2ccccc21)c1ccccc1 | 3%
Cc1ccc(C2=C/C(=C\c3cc([N+](=O)[O-])ccc3Cl)C(=O)O2)cc1 | 43%
O=C1NC(=S)N(c2ccc(Cl)cc2)C(=O)/C1=C/c1cccn1-c1ccccc1 | 4%
Cc1ccc(N(CC(=O)NC2CCCCC2)S(=O)(=O)c2ccc(F)cc2)cc1 | 56% (active)
O=C(O)CCC(=O)N1N=C(c2c(-c3ccccc3)c3cc(Cl)ccc3[nH]c2=O)CC1c1ccc([N+](=O)[O-])cc1 (centres undefined) | 18%
O=[N+]([O-])c1ccccc1C=Nc1cccc2ccccc12 | 6%
Cc1ccc(C)n1-c1ccc(Cl)c(C(=O)O)c1 | 53% (active)
N#C/C(=C\c1cn(CC(=O)Nc2ccccc2)c2ccccc12)C(=O)Nc1ccccc1 | 0%
COc1cc(C=C2C(=O)NC(=O)NC2=O)ccc1OCc1c(C)ccc2ccccc12 | 31%
CCc1c(C)sc(NC(=O)c2ccc(OC)c(OC)c2)c1C(=O)OC | 16%
CCN(CC)S(=O)(=O)c1ccc(-c2ccc(S(=O)(=O)N(CC)CC)cc2)cc1 | 11%

Structure (SMILES) | inhibition
CC1=NN(c2ccc(S(N)(=O)=O)cc2)C(=O)/C1=C\c1ccc(-c2ccc([N+](=O)[O-])cc2)o1 | 63% (active)
Cc1cccc2c(N=NC(=O)COc3cccc(Br)c3)c(O)n(C)c12 | 20%
N=C1/C(=C/c2ccc(-c3ccccc3)o2)C(=O)N=C2SC(c3ccccc3)=NN12 | 2%
CCOC(=O)CNC(=O)c1cccc([N+](=O)[O-])c1 | 15%
N#C/C(=C/c1ccc(Cl)cc1)C(=O)Nc1ccc(Cl)cc1 | 3%
CC(C)c1ccccc1OCCCN1CCCC1 | 3%
O=C1/C(=C\c2ccc(O)c(O)c2)SC(=S)N1Cc1ccccc1 | 73% (active)
O=C(Nc1ccc(O)cc1)c1ccc(N2C(=O)c3cccc([N+](=O)[O-])c3C2=O)cc1 | 3%
Cc1ccc2[nH]c(=O)c(C(=O)/C=C\c3ccccc3)c(-c3ccccc3)c2c1 | 45%
CCOC(=O)c1c(N)sc(C(=O)Nc2ccc(OC)cc2)c1C | 9%
Cc1cccc(C=Nn2c(-c3ccccc3)n[nH]c2=S)c1 | 22%
C=CCC(C(=O)c1ccccc1)C(=O)C(C)(C)OC (centres undefined) | 7%
Cc1ccc(NC(=S)NC(=O)c2ccccc2F)cc1C | 15%
O=C(c1ccccc1)N1N=C(c2ccccc2)CC1(O)C(F)(F)F (centres undefined) | 9%
CCCC1CCc2c(sc(N)c2C#N)C1 (centres undefined) | 39%
Cc1ccc(-c2ccccc2)n1-c1ccccc1C(=O)O | 12%
COc1ccc(OC)c(/C=N/NC(=O)CSc2nc3ccccc3n2C)c1 | 20%
Cc1ccc(-c2nc3cc(Cl)ccc3o2)cc1NC(=O)c1cccc([N+](=O)[O-])c1 | 57% (active)
O=C(Nc1ccc(OCc2ccccc2)cc1)c1cccc2ccccc12 | 15%
N#CC1=C(N)Oc2cc(N)ccc2C1c1cccc(Oc2ccccc2)c1 (centres undefined) | 5%
COc1ccc(-c2n[nH]c(=S)n2N=C/C(Br)=C/c2ccccc2)cc1 | 21%
O=C(Nc1ccc2oc(-c3cccc(Cl)c3)nc2c1)c1sc2ccccc2c1Cl | 20%
Cc1ccc2nc(-c3sc(=S)n(-c4ccccc4)c3N)[nH]c2c1 | 21%
CCCC(C)C(=O)Nc1cccc([N+](=O)[O-])c1C (centres undefined) | 11%

Structure (SMILES) | inhibition
O=C(Nc1nnc(C(c2ccccc2)c2ccccc2)s1)Nc1ccc(Cl)cc1Cl | 52% (active)
CCN1C(=O)/C(=C\c2cc(Cl)ccc2O)SC1=S | 16%
CC(=O)N1c2ccccc2NC2=C(C(=O)CC(c3ccccc3)C2)C1c1cccnc1 (centres undefined) | 7%
O=C1C(Cl)=C(Cl)C(=O)N1c1cc(Cl)ccc1Cl | 4%
O=C(CC1OC(=O)c2ccccc21)c1ccccc1 (centres undefined) | 1%
O=C(N/N=C/c1cc([N+](=O)[O-])ccc1Cl)c1ccc(O)cc1 | 10%
O=C(Cn1cc(/C=C2/C(=O)NC(=S)N(c3ccccc3)C2=O)c2ccccc21)Nc1ccccc1 | 53% (active)
CCc1ccc(OCCN2CCOCC2)cc1 | 50% (active)
O=C(Nc1ccc2oc(-c3c(F)c(F)c(F)c(F)c3F)nc2c1)c1ccc(F)cc1 | 13%
CN1C(=O)S/C(=C/c2ccc(OCc3ccccc3C#N)c(Br)c2)C1=O | 39%
Cc1ccc(N2C(=O)NC(=O)/C(=C\c3ccc(OCC(=O)O)c(Br)c3)C2=O)cc1 | 3%
C=CCn1c(-c2nonc2NC(C)=O)nc2ccccc21 | 42%
O=[N+]([O-])c1cc2c(cc1C=Nc1cc(Cl)cc(Cl)c1)OCO2 | 5%
COc1ccccc1N=Cc1c(O)n(-c2ccccc2F)c(=O)[nH]c1=O | 8%
COc1ccc(OC)c(/C=C2/SC(=S)N(c3ccc(Cl)cc3)C2=O)c1 | 4%
O=C1NC(=S)NC(=O)C1=Cc1ccc(OCc2ccccc2Cl)cc1 | 35%
O=C(COc1ccc2ccccc2c1)N/N=C/c1ccccc1Br | 13%
CC(C)C(=O)NC(c1ccc(N(C)C)cc1)c1ccc2cccnc2c1O (centres undefined) | 7%
CCOc1ccccc1OCCCCOc1cc(C)ccc1Cl | 5%
COc1cccc(OCCOc2ccccc2/C=C2/SC(=S)NC2=O)c1 | 22%
CCOC(=O)C1=C(C)N=c2s/c(=C\c3ccc(OCc4cccc5ccccc45)c(OC)c3)c(=O)n2C1c1ccc(OC)c(OC)c1 (centres undefined) | 55% (active)
COCCOC(=O)C1=C(C)NC(=S)NC1c1cc(OC)ccc1OC (centres undefined) | 15%
